# The list shows a part of the results. Calls of active or inactive are those of the source.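 How the source made its calls: active means inhibition score of 15 or more, meaning 100 minus mean polarization as percent of control over three replicates; inactive means the rest.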
# Target: Guanine nucleotide-binding protein G(i) subunit alpha-3 (Rattus norvegicus) (UniProt P08753)
# Assay: inhibitors of GIV peptide binding to Galpha-i3, confirmation, biochemical, fluorescence polarization, FITC-GIV peptide, rat Galphai3 (AID 1259350);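 further: lower mP means peptide displaced from Galphai3 so more inhibition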
# Conditions: at 100 µM, stronger effect = lower value
# Chain of Guanine nucleotide-binding protein G(i) subunit alpha-3 (Rattus norvegicus) (P08753 whole entry, looked up): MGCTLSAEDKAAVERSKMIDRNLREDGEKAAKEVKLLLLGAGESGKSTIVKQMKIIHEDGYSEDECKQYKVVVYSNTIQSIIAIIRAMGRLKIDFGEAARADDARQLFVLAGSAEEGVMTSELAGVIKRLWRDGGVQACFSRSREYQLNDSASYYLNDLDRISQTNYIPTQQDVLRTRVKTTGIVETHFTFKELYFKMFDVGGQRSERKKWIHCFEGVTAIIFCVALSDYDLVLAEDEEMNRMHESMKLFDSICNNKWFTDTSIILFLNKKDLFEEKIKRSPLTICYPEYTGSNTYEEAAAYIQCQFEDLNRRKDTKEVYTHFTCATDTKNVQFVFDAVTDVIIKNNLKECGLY
row,SMILES,fluorescence polarization
1,CCOC(=O)C1=C(C)N(c2ccc(OC)cc2)C(=O)/C1=C\c1ccco1,77.8 mP (inactive)
2,CC1=NOC(=O)C1C(c1cccc(Br)c1)c1c(C)[nH]n(-c2ccccc2)c1=O (centres undefined),37.2 mP (active)
3,CCC(=O)N1CCc2cc(N3CC(C(=O)N4CCN(C(C)C)CC4)CC3=O)ccc21 (centres undefined),64.3 mP (active)
4,CCOC(=O)c1nc2cc(C)c(C)cc2nc1NC1CCCCC1,88.9 mP (inactive)
5,COc1ccc(Nc2cc(C(=O)NCCCN(C)c3ccccc3)c3ccccc3n2)c(OC)c1,84 mP (inactive)
6,COc1ccc(N=Nc2c(-c3ccc(OC)cc3)[nH]oc2=O)cc1,72.7 mP (inactive)
7,COc1ccccc1CNc1ncc2nc(-c3ccccc3)oc2n1,63.8 mP (inactive)
8,COC1=C(N2CCOCC2)C(=O)c2ccccc2C1=O,68 mP (inactive)
9,Cn1cccc1/C=C1\C(=O)NC(=S)N(c2ccccc2)C1=O,51.3 mP (active)
10,Cc1ccc(NC(=O)c2nc[nH]c2C(=O)N2CCCCC2)c(C(=O)c2ccccc2)c1,54.4 mP (active)
11,CC(=O)Oc1cccc2c1C(=O)C=CC2=O,73.2 mP (inactive)
12,N#CC(C#N)=C(C#N)/C=C/n1c2ccccc2c2ccccc21,50.6 mP (active)
13,COc1ccccc1N1C(=O)/C(=C/c2ccc(Cl)cc2)C=C1c1ccccc1,77.8 mP (inactive)
14,O=C(O)c1cc(NS(=O)(=O)c2ccc3c(c2)CCCC3)cnc1N1CCOCC1,43 mP (active)
15,O=C(O)c1c2ccccc2[nH]c2c1oc1cc(=O)ccc12,71.6 mP (inactive)
16,O=C(O)CCC(C(=O)O)N1C(=O)/C(=C\c2ccco2)SC1=S (centres undefined),41.8 mP (active)
17,Cc1ccc(C(=O)N2CCc3cc(CNC(=O)c4ccc(Br)cc4)ccc32)cc1,85.2 mP (inactive)
18,Cc1ccc(N2C(=O)/C(=C/c3ccc(OCC(=O)O)c(Br)c3)C(=O)NC2=S)cc1,60.7 mP (active)
19,O=C(NN=c1c(=O)c2ccccc2c1=O)c1ccncc1,66.7 mP (inactive)
20,CC(=O)Nc1ccc(Nc2c3c4c(cccc4[nH]c2=O)C(=O)c2ccccc2-3)cc1,39.3 mP (active)
21,CCOc1cc(/C=C2/C(=O)N(c3nn[nH]n3)N=C2C)cc(Cl)c1OCC,69.8 mP (inactive)
22,Cc1nn(-c2ccccc2)c2sc(-c3noc(-c4ccccc4F)n3)cc12,78.5 mP (inactive)
23,COC(=O)Cn1nc2c(-c3nc(-c4ccc(Cl)cc4)no3)cccn2c1=O,83.1 mP (inactive)
24,N#CSc1cc(SC#N)c(N)nc1N,25.2 mP (active)

# — PubChem BioAssay AID1259350 (ICCB-Longwood Screening Facility, Harvard Medical School, 2017)
